Source: PubChem BioAssay (NCI)
Several values for one entry are separate records, joined by “and”; a condition that tells them apart may be missing. Identical values can stand only once. Compounds without any hit were thinned out: in the full panel of roughly 83,000, 20% have a hit.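 Assay: single dose, 48 h. Readout: percent growth (0 = no net growth; negative = cell death). Active: <10.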 Activity calls are given as the source filed them. Where a SMILES comes first, the peptide text is derived from it. The star is where a group is joined. Trt = c1ccc(C(c2ccccc2)(c2ccccc2)*)cc1; Cbz = O=C(OCc1ccccc1)*

system: HOP-62 NSCLC; test: NCI-60 one-dose screen, 48 h (100 = growth as untreated, 0 = no growth, -100 = all killed); conditions: 10 µM
Procedure: Growth inhibition of the HOP-62 human Non-Small Cell Lung tumor cell line is measured as a screen for anti-cancer activity. Cells are grown in 96 well plates and exposed to the test compound for 48 hours. Compounds are tested at a single concentration, which is 10^-5 M for most compounds. The reported endpoint is percent growth (GI% or GIPRCNT), where numbers from 0 - 100% represent growth inhibition, and numbers from -100% - 0 represent cell death. For example, a value of 40 represents 60% growth inhibition. A value of 0 means no net growth occurred over the course of the experiment. A value of -40 indicates 40% of cells at the beginning of the experiment died by the end of the experiment. A value of -100 means all cells are dead at the end of the experiment.
NCI-60 Human Tumor Cell Lines Screen was performed using the standard one-dose NCI protocol, which is described in more detail at https://dtp.cancer.gov/discovery_development/nci-60/default.htm.
Compounds with GIPRCNT values below 10 were considered active. Activity score was based on GIPRCNT using the following formula: […]
Score is 0 for GIPRCNT values of 100 or above, 50 for GIPRCNT values of 0, and 100 for GIPRCNT values of -100.

Compound	growth
CN(C)C(=O)c1ccc(SC(=S)NCc2ccccc2)cc1	107% (inactive)

same assay, conditions: 10 µM unless noted

Compound	growth
O=C1c2ccccc2C(=O)N1c1ccccc1	96.9% (inactive)
Oc1c(Br)c(Br)c(O)c(Br)c1Br	146% (inactive)
Cc1cc(N)c2ccccc2[n+]1CCCCCCCCCC[n+]1c(C)cc(N)c2ccccc21	16.3% (inactive) and 25.4% (inactive)
CN(C)c1ccc(/C=N/N=C(\C#N)[S][Sn]([Cl])([c]2ccccc2)[c]2ccccc2)cc1	84.5% (inactive)
O=C1N[C@H]2[C@H](CS[C@H]2CCCCC(=O)N(CCP(c2ccccc2)c2ccccc2)CCP(c2ccccc2)c2ccccc2)N1	80.3% (inactive)
O=C(/C=C\c1cc(Br)ccc1O)/C=C/c1cc(Br)ccc1O	-57.3% (active)
Oc1c(Cl)c2ccccc2c2ccccc12	128% (inactive)
Nc1ccc(SSc2ccc(N)cc2)cc1	114% (inactive)
O=C1c2ccccc2C(=O)c2sc(Nc3cccc(Cl)c3)nc21	-77.3% (active)
CCCCCCCCCCCCCCCCOP(=O)([O-])OCC[N+](C)(C)C	19.5% (inactive)
NC(=S)N/N=C\c1nccc2c(C(F)(F)C(F)(F)C(F)(F)F)cccc12	-7.59% (active)
CCC(c1cccc(O)c1)C(CC)c1cccc(O)c1 (stereo not given)	83.8% (inactive)
Cc1ccnc2c1ccc1c(C)ccnc12	6.08% (active)
N[C@H](C(=O)O)[C@@H]1CC(Cl)=NO1	26.1% [20 µM] (inactive)
CCOc1ccc(-c2nc3ccc(-c4nc5ccc(N6CCN(C)CC6)cc5[nH]4)cc3[nH]2)cc1	-87.5% (active)
CCCCCC(CCCCC)C(=O)O	98.1% (inactive)
O=C(O)c1ccc2c3c(ncnc13)-c1ccccc1C2=O	12.3% (inactive)
Nc1ncnc2c1ncn2C1OC(CO)C(O)C1O (stereo not given)	120% (inactive) and 93.4% (inactive) and 95% (inactive)
CC(=Nc1ccc(N(C)C)cc1)c1ccccc1	54.2% (inactive)

Compound	growth
CC1OC(OC2C(OC3CCC4(C)C(CCC5(C)C4CC=C4C6CC(C)(C)CCC6(CO)C(O)CC45C)C3(C)C)OC(C(=O)O)C(OC3OC(COC4OC(CO)C(O)C(O)C4O)C(O)C(O)C3O)C2O)C(O)C(O)C1O (stereo not given)	-71.6% (active)
O=C(/C=C/c1cccc(Cl)c1)c1ccccc1	112% (inactive) and 89.9% (inactive)
Cc1ccc(NS(=O)(=O)c2ccc(C)cc2)cc1	98.5% (inactive) and 92.7% (inactive)
S=C(N/N=C/c1ccccn1)Nc1ccccn1	13.7% (inactive)
O=C(/C=C\c1ccccc1)N1c2ccccc2CC1c1c[nH]c2ccccc12 (stereo not given)	57.1% (inactive)
N#CSCC(=O)c1ccc(Cl)cc1	45.1% (inactive)
O=C1c2cccnc2-c2nccc3c2c1nc1cc(Br)ccc13	-68.6% (active) and -85.7% (active)
Cc1c2ccccc2c(C)c2c1ccc1ccccc12	95.1% (inactive)
CN(C)CCOc1ccc2c(c1)C(=O)/C(=C\c1ncc([N+](=O)[O-])n1C)C2	-17.8% (active)
COc1ccc2nc3cc(Cl)ccc3c(NCCNc3c4ccc(Cl)cc4nc4ccc(OC)cc34)c2c1	-80.4% (active)
O=C(Nc1cccc(Br)c1)Oc1ccc(Cl)c2cccnc12	31% [100 µM] (inactive)
O[C@H]1[C@H]2c3cc4c(cc3CN3CCC(=C[C@@H]1O)[C@H]23)OCO4	26.5% (inactive)
COC(=O)C(CSC(c1ccccc1)(c1ccccc1)c1ccccc1)NC(=O)C(CC(N)=O)NC(=O)OCc1ccccc1 (stereo not drawn) (Cbz-Asn-Cys(Trt)-OMe; configuration not given here)	41.4% (inactive)
C[N+](C)=c1ccc2nc3c(cc(NCCCNc4cc5oc6cc(=[N+](C)C)ccc-6nc5c5ccccc45)c4ccccc43)oc-2c1	44.4% (inactive)
COc1ccccc1OC(=O)Oc1ccccc1OC	120% (inactive) and 100% (inactive)
Cc1ccc2nc(C[n+]3ccc4ccccc4c3)ccc2c1	69.9% (inactive)
N#CSCc1c(Cl)cccc1Cl	79.1% (inactive)
NC(N)=N/N=C/c1ccc([N+](=O)[O-])o1	113% (inactive)
CCC(=O)Sc1ccccc1C(=O)Nc1ccc(Cl)cc1	76.5% (inactive)

same assay, conditions: 100 µM

Compound	growth
CN(C)C(=O)c1ccc(SC(=S)NCc2ccccc2)cc1	46.5% (inactive)
